PubChem BioAssay AID1159580 (chemical genetic matrix, 2015)
Among all 5,500 compounds or so, about 2,000 (36%) were called active. Not shown: some 18% with an inconclusive outcome. Cut-off read from the data, not from the text of the source: active = normalized growth mostly below about 0.91 (no sharp cut-off); inconclusive = no clear call, values can overlap the other calls; inactive = mostly above about 0.92. This is one part of the list.

Experiment: chemical genetic growth profiling, strain panel (AID 1159580);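 note: tested at 20 µM; growth read once vehicle control cultures reached saturation at 30 °C; 1 = growth at the plate median or of vehicle wells; lower values mean less growth of the strain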
Details: S. cerevisiae deletion strains, growth OD

Measured: normalized growth

O=C(O)c1ccccc1
inactive: locus YAL021C, strain ccr4, active compounds read low 0.97 | locus YAL026C, strain drs2, active compounds read low 0.962 | locus YAL030W, strain snc1, active compounds read low 0.977 | locus YBL061C, strain skt5, active compounds read low 0.975 | locus YBR009C, strain hhf1, active compounds read low 0.981 | locus YBR023C, strain chs3, active compounds read low 0.981 | locus YBR171W, strain sec66, active compounds read low 0.957 | locus YBR231C, strain swc5, active compounds read low 0.974 | locus YBR279W, strain paf1, active compounds read low 0.981 | locus YCL011C, strain gbp2, active compounds read low 0.954 | locus YCL016C, strain dcc1, active compounds read low 0.962 | locus YCL061C, strain MRC1, active compounds read low 0.966 | locus YCL069W, strain vba3, active compounds read low 0.986 | locus YCR088W, strain abp1, active compounds read low 0.996 | locus YDL005C, strain med2, active compounds read low 0.973 | locus YDL040C, strain nat1, active compounds read low 0.994 | locus YDR001C, strain nth1, active compounds read low 0.973 | locus YDR069C, strain doa4, active compounds read low 0.958 | locus YDR137W, strain rgp1, active compounds read low 0.975 | locus YDR159W, strain sac3, active compounds read low 0.966 | locus YDR195W, strain ref2 1.02 | locus YDR297W, strain sur2, active compounds read low 0.979 | locus YDR334W, strain swr1, active compounds read low 0.911 | locus YDR335W, strain msn5, active compounds read low 0.976 | locus YDR392W, strain spt3, active compounds read low 0.962 | locus YEL003W, strain gim4, active compounds read low 0.988 | locus YEL037C, strain rad23, active compounds read low 0.988 | locus YEL061C, strain CIN8 (second series), active compounds read low 0.971 | locus YER015W, strain faa2, active compounds read low 0.987 | locus YER016W, strain bim1, active compounds read low 0.983 | locus YER111C, strain swi4, active compounds read low 0.971 | locus YER155C, strain BEM2 (second series), active compounds read low 0.962 | locus YFR010W, strain ubp6, active compounds read low 0.958 | locus YGL167C, strain pmr1, active compounds read low 0.956 | locus YGL173C, strain kem1, active compounds read low 0.956 | locus YGL227W, strain vid30, active compounds read low 0.97 | locus YGL240W, strain doc1, active compounds read low 0.959 | locus YGL253W, strain hxk2, active compounds read low 0.965 | locus YHR013C, strain ard1, active compounds read low 0.962 | locus YHR027C, strain rpn1, active compounds read low 0.944 | locus YHR030C, strain SLT2, active compounds read low 0.894 | locus YHR079C, strain IRE1, active compounds read low 0.891 | locus YHR142W, strain chs7, active compounds read low 0.928 | locus YJL092W, strain hpr5, active compounds read low 0.966 | locus YJL095W, strain BCK1 (second series), active compounds read low 0.989 | locus YJL095W, strain BCK1, active compounds read low 0.893 | locus YJL115W, strain asf1, active compounds read low 0.945 | locus YJL129C, strain trk1, active compounds read low 0.987 | locus YJL154C, strain vps35, active compounds read low 0.975 | locus YJL164C, strain tpk1, active compounds read low 1 | locus YJL166W, strain qcr8, active compounds read low 0.969 | locus YJL187C, strain SWE1, active compounds read low 0.982 | locus YJR066W, strain TOR1, active compounds read low 0.863 | locus YKL160W, strain elf1, active compounds read low 0.965 | locus YKR026C, strain gcn3, active compounds read low 0.978 | locus YLL001W, strain dnm1, active compounds read low 0.948 | locus YLL026W, active compounds read low 0.982 | locus YLL041C, strain sdh2, active compounds read low 0.966 | locus YLR027C, strain aat2, active compounds read low 0.967 | locus YLR221C, strain rsa3, active compounds read low 0.927 | locus YLR258W, strain gsy2, active compounds read low 0.989 | locus YLR262C, strain YPT6 (second series), active compounds read low 0.998 | locus YLR320W, strain mms22, active compounds read low 0.943 | locus YLR342W, strain FKS1, active compounds read low 0.972 | locus YLR357W, strain rsc2, active compounds read low 0.969 | locus YLR370C, strain arc18, active compounds read low 0.949 | locus YLR384C, strain iki3, active compounds read low 0.958 | locus YML120C, strain ndi1, active compounds read low 0.948 | locus YMR058W, strain fet3, active compounds read low 0.951 | locus YMR125W, strain sto1, active compounds read low 0.98 | locus YMR129W, active compounds read low 0.988 | locus YMR205C, strain PFK2, active compounds read low 0.967 | locus YMR231W, strain pep5, active compounds read low 0.987 | locus YNL071W, strain lat1, active compounds read low 0.988 | locus YNL183C, strain NPR1, active compounds read low 0.84 | locus YNL209W, strain ssb2, active compounds read low 0.975 | locus YNL248C, strain rpa49, active compounds read low 0.966 | locus YNL322C, strain KRE1 (second series), active compounds read low 0.933 | locus YNR049C, strain mso1, active compounds read low 0.955 | locus YOR001W, strain rrp6, active compounds read low 0.965 | locus YOR070C, strain gyp1, active compounds read low 0.985 | locus YOR080W, strain dia2, active compounds read low 0.963 | locus YOR083W, strain WHI5, active compounds read low 0.961 | locus YOR106W, strain vam3, active compounds read low 0.923 | locus YOR265W, strain rbl2, active compounds read low 0.981 | locus YOR270C, strain vph1, active compounds read low 0.98 | locus YOR290C, strain snf2, active compounds read low 0.907 | locus YPL051W, strain arl3, active compounds read low 0.989 | locus YPL078C, strain atp4, active compounds read low 0.974 | locus YPL106C, strain sse1, active compounds read low 0.962 | locus YPL240C, strain hsp82, active compounds read low 0.996 | locus YPL256C, strain CLN2, active compounds read low 0.855
active: locus YLR113W, strain HOG1, active compounds read low 0.78 | locus YOR231W, strain MKK1, active compounds read low 0.86
